In the library only some 10% were active in any assay of this set; here they are far more common.
HPGD block: blocks human HPGD enzyme activity | purified HPGD, NADH fluorescence kinetic, PGE2 substrate | Potency, µM, for inactives: top-dose activity change, negative = inhibition, actives largely listed as inhibitors | hit rate 4.3% among 150,000; further: potency means the concentration at half of the fitted maximal effect
Target sequence (P15428 whole entry, looked up): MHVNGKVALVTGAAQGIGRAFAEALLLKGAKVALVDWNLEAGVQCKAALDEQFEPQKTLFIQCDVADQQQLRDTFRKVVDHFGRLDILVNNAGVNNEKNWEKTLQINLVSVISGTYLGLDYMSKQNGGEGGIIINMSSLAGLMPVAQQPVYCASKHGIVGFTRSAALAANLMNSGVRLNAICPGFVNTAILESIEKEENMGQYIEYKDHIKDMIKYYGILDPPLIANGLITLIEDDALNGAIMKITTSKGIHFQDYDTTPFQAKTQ
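20 nM HPGD preincubated 15 min at room temperature with compound in 50 mM Tris-HCl pH 8, 0.01% Tween 20. Started with 1 mM NAD+ and 30 uM prostaglandin E2; NADH fluorescence (360/450 nm) read 5 times over 30-s intervals, last minus first.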
Luc counter: counter-screen: inhibitors of Kinase-Glo firefly luciferase; Q27757; Kinase-Glo luciferase, ATP luminescence, 8 min; Potency, µM (series often up to 38.3 µM), inactives show at the top dose activity change, negative = inhibition, actives largely listed as inhibitors; hit rate 0.28% among 200,000; active means well fitted inhibition curve with a large enough effect; inconclusive means small, poorly fitted or top-dose-only effect; further: potency means the concentration at half of the fitted maximal effect; nearly all actives have a fitted effect of over 60% in size
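Light output from Kinase-Glo luciferase with luciferin and 10 uM ATP in 50 mM imidazole pH 7.2, KCl, MgCl2, Tween 20, BSA; compound pin-delivered, 8-min ambient incubation, then luminescence read.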
Lamin A splicing: LMNA splicing modulation; AID 1487; HeLa LMNA splicing GFP/RFP minigene ratio, 48 h; Potency, µM (top dose mostly 46.1 µM), inactives show at the top dose ratio change, negative = inhibition, hits mostly inhibitors; hit rate 0.01% among 200,000; active means well fitted inhibition curve with a large enough effect in the signal ratio, with a control signal flat, not every such curve was filed as active; inconclusive means small, poorly fitted or top-dose-only effect, or effect the other way, or a change in a side signal; the % refers to the signal ratio; further: potency means the concentration at half of the fitted maximal effect
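S3 HeLa cells stably expressing lamin A-EGFP splicing minigene plus DsRed2, 600 cells/well, 48 h compound exposure at 37C. Laser-scanning cytometry; analysed as GFP (500-530 nm)/RFP (575-640 nm) total intensity ratio; 0.5% DMSO vehicle.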
PNC assembly inh: blocks assembly of the perinucleolar compartment; PC3M PTB-GFP, PNC prevalence imaging, 16 h; stronger effect = lower value; AID 2417; activity change (PNC), negative = inhibition, % at 10 µM; hit rate 3.1% among 140,000;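 active means readout at or below -70, meaning at least 70% loss of cells showing the perinucleolar compartment, a nuclear body marking cancer cells; inconclusive means readout between -30 and a set limit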;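 further: plate controls were DMSO wells for no effect and camptothecin positive control wells for full effect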
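PC3M cells stably expressing PTB-GFP, 750–1000 cells/well, treated 16 h at 37 °C with compound (23 nl of library stock), in duplicate. After paraformaldehyde fixation and Hoechst stain, imaged at 20x; PNC prevalence scored by image analysis.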
IMPase inh: membrane-permeable compound that blocks inositol monophosphatase. P97697. CHO-M1 cells, IP1 accumulation, HTRF TR-FRET ratio. inhibition (IP1 accumulation), % at 46.1 µM. 120,000 tested, under 10 active. AID 901; active means well fitted curve in the direction sought with a large enough effect in the signal ratio, not every such curve was filed as active; inconclusive means small, poorly fitted or top-dose-only effect, or a change in a side signal; inactive means no such curve, though single readings can be large or run the other way; the % refers to the signal ratio;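 further: cells stimulated with carbachol in lithium chloride buffer; plate controls were DMSO basal wells for no effect and reference inhibitor wells for full effect; higher means more IMPase inhibition seen as more IP1 and lower FRET ratio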
Target sequence (P97697 whole entry, looked up): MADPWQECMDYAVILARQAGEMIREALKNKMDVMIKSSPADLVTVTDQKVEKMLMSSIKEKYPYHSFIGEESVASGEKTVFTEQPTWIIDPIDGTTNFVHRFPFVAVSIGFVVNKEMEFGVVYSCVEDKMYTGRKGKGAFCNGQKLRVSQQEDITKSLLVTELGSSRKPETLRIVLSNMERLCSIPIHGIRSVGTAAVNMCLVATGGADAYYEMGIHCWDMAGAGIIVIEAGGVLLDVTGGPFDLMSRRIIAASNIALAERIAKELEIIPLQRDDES
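Measured: the HTRF emission ratio (665/620 nm) plus the 620 nm donor channel, each fitted to the Hill equation to give AC50. Cells were CHO-M1 given compounds up to 46 uM and a 30 min carbachol stimulation at 37C.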
ALDH1A1 inh: blocks purified human ALDH1A1 activity | P00352 | hit rate 7.3% among 220,000 | Potency, µM (top dose mostly 75.3 µM), for the others: at the highest dose activity, negative = inhibition, actives largely listed as inhibitors | Purified ALDH1A1, NADH fluorescence, propionaldehyde substrate;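 further: potency means the concentration at half of the fitted maximal effect; plate controls were no enzyme wells and a reference inhibitor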
* = called active by the depositor; ! = not active in a repeat; [ ] = dose if it differs, or a comment. Unless noted, the call rests on the fitted dose curve; in most records, active means well fitted inhibition curve with a large enough effect (not every such curve was filed as active); inconclusive means small, poorly fitted or top-dose-only effect, or another doubt; inactive means no such curve, though single readings can be large or run the other way. Unless noted, on the % scale 0 is the no-effect control and ±100 the full control effect.

Results for CCN(CC)S(=O)(=O)c1ccc(NS(=O)(=O)c2cccs2)cc1 ?
Luc counter: 5%; ALDH1A1 inh: inconclusive

How did CCOc1ccc(N2C(=O)CC(NCCc3ccncc3)C2=O)cc1 (stereo not given) do in these assays?
HPGD block: -6%; Luc counter: -6%; Lamin A splicing: -4%; PNC assembly inh: inconclusive; IMPase inh: 5; ALDH1A1 inh: inconclusive

How did Cc1ccc(C#N)c(SCc2ccccc2[N+](=O)[O-])n1 do in these assays?
HPGD block: -12%; Luc counter: 0%; Lamin A splicing: -10%; PNC assembly inh: 55; ALDH1A1 inh: inconclusive

Results for O=C(c1ccc(F)cc1)C1CCN(CCn2c(=S)[nH]c3ccccc3c2=O)CC1 ?
HPGD block: 14µM*; Luc counter: -1%; IMPase inh: 1; ALDH1A1 inh: -2%

Results for COc1ccc(C2C(C(C)=O)=C(O)C(=O)N2c2cccnc2)c(OC)c1 (stereo not given) ?
HPGD block: inconclusive; Luc counter: 0%; Lamin A splicing: -10%; PNC assembly inh: inconclusive; IMPase inh: -6; ALDH1A1 inh: 32µM*

How did O=C(CN1CCN(C(c2ccccc2)c2ccccc2)CC1)Nc1ccc(N2CCOCC2)cc1 do in these assays?
Luc counter: 0%; Lamin A splicing: -3%[46 µM]; ALDH1A1 inh: -5%

What do the screens show for `Cc1ccccc1OCC(=O)Nc1ccc(-c2nc3cc(Cl)cc(Cl)c3o2)cc1`?
IMPase inh: -22

Results for Cc1ccc(Cn2c(=O)c3c(nc4n3CCN4Cc3ccco3)n(C)c2=O)cc1 ?
HPGD block: -16%; Luc counter: -1%; Lamin A splicing: inconclusive; PNC assembly inh: -100*; IMPase inh: -2; ALDH1A1 inh: inconclusive

Results for O=C(CCOc1ccccc1)Nc1ccc(S(=O)(=O)N2CCCC2)cc1 ?
HPGD block: -9%; Luc counter: -2%; Lamin A splicing: -2%; PNC assembly inh: 11; IMPase inh: 5; ALDH1A1 inh: 22µM*

Results for O=S(=O)(c1ccc2ccccc2c1)N1CCN(C2Cc3ccccc3C2)CC1 ?
HPGD block: -10%; Luc counter: -2%; Lamin A splicing: -9%; PNC assembly inh: -7; ALDH1A1 inh: 28µM*

What do the screens show for `COCC(C)NC(=O)c1cccc(Cl)c1` (stereo not given)?
HPGD block: inconclusive; Luc counter: -3%; Lamin A splicing: 10%; PNC assembly inh: -29; IMPase inh: -7; ALDH1A1 inh: 1%

How did O=C(Nc1ccccc1)c1ccc(N2CCN(c3ccccn3)CC2)c(S(=O)(=O)N2CCOCC2)c1 do in these assays?
HPGD block: inconclusive; Luc counter: -1%; Lamin A splicing: -1%; PNC assembly inh: -25; IMPase inh: 3; ALDH1A1 inh: 28µM*

How did COCCCNCCCOc1ccc(C(C)(C)c2ccccc2)cc1 do in these assays?
HPGD block: -2%; Luc counter: -2%; Lamin A splicing: inconclusive; PNC assembly inh: -107*; ALDH1A1 inh: inconclusive

How did CCOC(=O)C(=O)C1=C(N2CCOCC2)/C(=C\c2cccc([N+](=O)[O-])c2)CC1 do in these assays?
HPGD block: 32µM*; Luc counter: 7%; Lamin A splicing: -11%; PNC assembly inh: -22; IMPase inh: 16; ALDH1A1 inh: 2.2µM*

What do the screens show for `CNc1ccccc1`?
HPGD block: -10%; ALDH1A1 inh: -20%

Results for CC(=O)N1CCCc2cc(S(=O)(=O)CCC(=O)N3CCN(c4cccc(C)c4)C(C)C3)ccc21 (stereo not given) ?
HPGD block: -10%; Luc counter: 18%; Lamin A splicing: 4%; PNC assembly inh: -9; IMPase inh: 15; ALDH1A1 inh: 18µM*

How did CCOc1ccc(/C=C2/SC(=S)N(n3c(C)ccc3C)C2=O)cc1 do in these assays?
HPGD block: -4%; Luc counter: 0%; Lamin A splicing: inconclusive; PNC assembly inh: inconclusive; IMPase inh: 8; ALDH1A1 inh: inconclusive

How did Cn1cnc2c(ncn2[C@@H]2O[C@H](CO)[C@@H](O)[C@H]2O)c1=N do in these assays?
ALDH1A1 inh: 0%

What do the screens show for `CCOC(=O)c1c(C)[nH]c(C)c1S(=O)(=O)N1CCCC(C(=O)N2CCN(c3cccc(C)c3C)CC2)C1` (stereo not given)?
Lamin A splicing: -27%[46 µM]

What do the screens show for `COc1ccc(OC)c2sc(N(Cc3cccnc3)C(=O)c3ccco3)nc12`?
Lamin A splicing: -16%[46 µM]

Results for O=C1[C@H]2[C@H]3[C@H](O)[C@H](O)C/C(=N/OC[C@@H](O)COCc4ccco4)[C@@H]3CC[C@@H]2C(=O)N1Cc1ccc2c(c1)OCO2 ?
ALDH1A1 inh: 8%[13.5 µM]

Results for CCOC(=O)C1=C(O)c2ccccc2C(=O)/C1=C\c1ccc(C)cc1 ?
HPGD block: 14µM*; Luc counter: -5%; Lamin A splicing: inconclusive; PNC assembly inh: inconclusive; ALDH1A1 inh: 7.9µM*

How did O=C(Nc1cccc(F)c1)N1CC2(CCN(C(=O)c3ccco3)CC2)C1 do in these assays?
HPGD block: -10%; Luc counter: -5%; ALDH1A1 inh: 11µM*

How did CCOC(=O)c1c(C)nc2sc3c(=O)n(-c4ccc(C(C)=O)cc4)cnc3c2c1-c1ccc(OC)cc1 do in these assays?
HPGD block: -8%; Luc counter: 5%; Lamin A splicing: -6%; PNC assembly inh: 0; IMPase inh: 7; ALDH1A1 inh: inconclusive

How did O=C(CC(Cc1ccccc1)c1ccco1)NCc1ccco1 (stereo not given) do in these assays?
Lamin A splicing: -2%[46 µM]; ALDH1A1 inh: -4%

Results for c1coc(C2Nc3cccc4cccc(c34)N2)c1 ?
HPGD block: inconclusive; Luc counter: -8%; Lamin A splicing: 19%; PNC assembly inh: -29; IMPase inh: 0; ALDH1A1 inh: 25µM*

What do the screens show for `CN1CCN(C(CNS(=O)(=O)c2ccc(Cl)cc2)c2cccnc2)CC1` (stereo not given)?
HPGD block: -8%; Luc counter: 2%; Lamin A splicing: -7%; PNC assembly inh: -100*; IMPase inh: 1; ALDH1A1 inh: -4%

Results for CC1CCN(C(=S)NC(=O)c2ccccc2)CC1 ?
HPGD block: -11%; Luc counter: 4%; Lamin A splicing: 1%; PNC assembly inh: 8; IMPase inh: -6; ALDH1A1 inh: -8%

How did CC(=O)OCc1ccco1 do in these assays?
HPGD block: -8%; ALDH1A1 inh: 22µM*

How did Cc1[nH]c2ccccc2c1C1=NNC(=Nc2ccc(F)cc2)SC1 do in these assays?
HPGD block: -4%; Luc counter: -1%; Lamin A splicing: inconclusive; PNC assembly inh: -1; IMPase inh: -1; ALDH1A1 inh: 20µM*

What do the screens show for `CCOP(=O)(c1ccc(N(C)C)cc1)C(O)c1ccccc1` (stereo not given)?
HPGD block: -8%; Luc counter: 0%; Lamin A splicing: 5%; PNC assembly inh: -1; IMPase inh: -1; ALDH1A1 inh: 0%

How did CN(C)c1nc(N)nc(CSc2nnnn2C)n1 do in these assays?
HPGD block: -10%; Luc counter: 2%; Lamin A splicing: 2%; PNC assembly inh: inconclusive; IMPase inh: -13; ALDH1A1 inh: 6%

Results for COc1cccc(CNC(=O)c2ccc(Cn3c(SCc4ccccc4)nc4cccnc43)cc2)c1 ?
Lamin A splicing: -4%[46 µM]

How did Cc1c(/C=N\NC(=O)C2COc3ccccc3O2)c2ccccc2n1C (stereo not given) do in these assays?
HPGD block: -24%; Luc counter: 2%; Lamin A splicing: inconclusive; PNC assembly inh: -111*; IMPase inh: 6; ALDH1A1 inh: inconclusive

How did COc1ccc(NS(=O)(=O)c2cc(NC(=O)c3ccco3)ccc2N2CCCC2)cc1 do in these assays?
HPGD block: -7%; Luc counter: -1%; Lamin A splicing: inconclusive; PNC assembly inh: -18; IMPase inh: -2; ALDH1A1 inh: inconclusive

Screens from PubChem.
